# Data as given in PubChem BioAssay AID651635 (National Center for Advancing Translational Sciences (NCATS), 2012).
# Out of some 400,000 compounds screened, about 1,900 (0.47%) were called active. Inconclusive results (about 14%) are left out. Calls come from the whole dose curve; as a rule, active = well fitted cell-killing curve with a large enough effect; inconclusive = small, poorly fitted or top-dose-only effect, or effect the other way; inactive = no such curve, though single readings can be large or run the other way. Shown is part of a subset that was picked to be rich in actives.
# Test: Viability Counterscreen for Primary qHTS for Inhibitors of ATXN expression; note: nearly all actives have a fitted effect of over 40% in size
# Settings: S2 cells (HEK-293 line with an ATXN2-luciferase reporter) viability, CellTiter-Fluor protease fluorescence, 24 h; series mostly up to 56.7 µM; activity change, negative = cytotoxicity: at the top concentration
# Excerpt: Spinocerebellar ataxia type 2 (SCA2) is a multisystem neurodegenerative disease caused by a dominantly-acting mutation leading to expansion of a polyQ domain in the ataxin-2 protein (ATXN2). SCA2 patients develop progressive ataxia and later lose function in other neuronal systems. Prominent parkinsonian signs develop in some patients. Similar to many neurodegenerative disorders, no symptomatic or disease-modifying treatments are known.
# The primary objective of the proposed research is to identify compounds inhibiting ATXN2 expression and to test them for efficacy in SCA2 mouse models. To this end, we have developed a cell-based assay paired with an in vivo mouse model using identical luciferase expression constructs. This approach takes advantage of an ATXN2-luciferase transgene, with the luciferase gene flanked by the upstream and downstream portions of the ATXN2 gene. This primary assay was tested against the NIH Molecular Libraries Small Molecule Repository (MLSMR).
# NIH Chemical Genomics Center [NCGC]
# NIH Molecular Libraries Probe Centers Network [MLPCN]
# Assay Submitter (PI): Daniel Scoles, University of Utah
# PROTOCOL TABLE (as described by Inglese J, Shamu CE and Guy RK. 2007)
# SEQUENCE No. (e.g., 1, 2, 3, etc.); […] (e.g., Cells, Incubation, Reagent, etc.); VALUE; DESCRIPTION.
# 1; Cells; 4 uL; white, solid bottom, 1536-well Greiner assay plate.
# 2; Incubation; 2 hr; 37 degree C in 5% humidified CO2.
# 3; Compounds; 23 nL; Kalypsis pintool (Wako USA) equipped with a 1536-well pin head.
# 4; Incubation; 24 hr; 37 degree C in 5% humidified CO2.
# 5; Reagent; 1 uL; Gly-Phe-7-Amino-4-trifluoromethylcoumarin.
# 6; Incubation; 30 min; 37 degree C in 5% humidified CO2.
# 7; Detection; Fluorescence; ViewLux plate reader (PerkinElmer).
# 8; Reagent; 3 uL; SteadyGlo luciferase solution (Promega).
# 9; Incubation; 5 min; room temperature.
# 10; Detection; Luminescence; ViewLux plate reader (PerkinElmer).
# NOTES (numbers refer to Sequence numbers above)
# 1. S2 cells expressing ATXN2-luciferase reporter were suspended in phenol-red free DMEM and dispensed in assay plates using a Multidrop Combi dispenser (Thermo Fisher Scientific).
# 2. Assay plates were incubated. Evaporation was prevented by covering assay plates with metal lids containing holes to allow gas diffusion.
# 3. […] Vehicle-only plates, with DMSO being pin-transferred to columns 5-48, were inserted uniformly at the beginning and the end of each library to monitor and record any shifts in assay performance.
# 5. 125 uM Gly-Phe-7-Amino-4-trifluoromethylcoumarin (MP Biomedicals) working concentration was used at a final concentration of 25 uM.
# 7. To assess cell viability; the assay plates were read using the ViewLux high-throughput CCD imager (PerkinElmer), wherein single end-point fluorescence measurement was acquired (excitation 405/10; emission 540/25 nm).
# 8. Detection reagent SteadyGlo Luciferase (Promega) was added to the assay plate.
# 10. Luminescence is then measured on the ViewLux imager equipped with a clear emission filter using a 2 sec exposure. All screening operations were performed on a fully integrated robotic system (Kalypsys) containing one RX-130 and two RX-90 anthropomorphic robotic arms (Staubli).
# Inglese J, Shamu CE and Guy RK, Reporting data from high throughput screening of small molecule libraries, Nature Chemical Biology, 2007, 3(8): 438-441. doi.org/10.1038/nchembio0807-438.
# Potency is the fitted concentration of half-maximal effect.
Compound,Potency,"activity change, negative = cytotoxicity"
O=C(/C=C/c1ccc(Cl)cc1)Nc1ccc(Br)cn1,,-29.4% (inactive)
COc1ccc(CCN2C(=O)C(C)=C(C)C2=O)cc1OC,,-20.2% (inactive)
COC(=O)c1ccccc1C(=O)NCc1nc(N2CCCC2)c2cccc(C)c2n1,,-14.5% (inactive)
CCOC(=O)c1scc(-c2ccccc2)c1S(=O)(=O)Nc1ccccc1F,,-31.3% (inactive)
COc1ccc(C2OC(CCc3ccccc3)Cc3[nH]c(=S)[nH]c(=O)c32)cc1 (stereo unspecified),,-35.3% (inactive)
OCC1CCCN(c2nc3cc4c(cc3cc2CNCc2cccs2)OCO4)C1 (stereo unspecified),,-16.8% (inactive)
NC(N)=N/N=C/c1ccc(OCc2ccc(Cl)cc2Cl)cc1,35.5 µM (active),
CCC1CN(CCNC(=O)c2cccc(C)n2)Cc2cc(OC)ccc2O1 (stereo unspecified),,-11.5% (inactive)
Cn1nccc1C(=O)NCC1CCC2(CCN(Cc3c(O)ccc4ccccc34)CC2)O1 (stereo unspecified),,-8.44% (inactive)
COC(=O)C1CCCCN1Cc1ccc2c(c1)CN(Cc1cc(OC)c3c(c1)OCO3)CCO2 (stereo unspecified),,-12.7% (inactive)
CC(=O)c1ccc(Nc2nc(C(N)c3ccccc3)cs2)cc1 (stereo unspecified),,-21.7% (inactive)
CC(C)N=C1CCCC1C(=S)SSC(=S)C1CCCC1=NC(C)C (stereo unspecified),0.282 µM (active),
COc1ccc(CCNC(=O)c2ccc(-n3c(C)cc4c3CCCC4)cc2)cc1OC,,-28.8% (inactive)
COC(=O)c1ccc(CN2C(=O)C(Cc3ccccc3)ON=C2c2ncccc2C)o1 (stereo unspecified),,-17.5% (inactive)
CCCCOc1ccc(CN2C(=O)C(=O)c3cc(Br)cc(C)c32)cc1OC,25.1 µM (active),
CCOC(=O)Cc1ccc(NC(=O)Nc2c[nH]c(=O)[nH]c2=O)cc1,,-20.1% (inactive)
CCCS(=O)(=O)c1ncc(Cl)c(C(=O)Nc2scc(-c3ccccc3)c2C(=O)OCC)n1,15.8 µM (active),
CCOC(=O)N(C)c1c(CC)nc2c(OCc3ccccc3C(=O)OC)cccn12,,-37.6% (inactive)
Cc1ccc(C)c(C(O)c2ncc(-c3cccc4ccccc34)[nH]2)c1 (stereo unspecified),,-33.6% (inactive)

Compound,Potency,"activity change, negative = cytotoxicity"
O=C(COC(=O)CCc1c[nH]c(=O)[nH]1)Nc1ccccc1Cl,,-9.43% (inactive)
CC1(C)[C@H](O[C@H]2O[C@H](C(=O)O)[C@@H](O)[C@H](O)[C@H]2O[C@@H]2O[C@H](C(=O)O)[C@@H](O)[C@H](O)[C@H]2O)CC[C@@]2(C)[C@H]1CC[C@]1(C)[C@H]2C(=O)C=C2[C@H]3C[C@@](C)(C(=O)O)CC[C@]3(C)CC[C@]21C,,-18.3% (inactive)
c1ccc(CN2CCN(Cc3ccc4c(c3)CN(Cc3c[nH]c5ccccc35)CCO4)CC2)nc1,,-13.5% (inactive)
COc1ccc(C2(Nc3cccc(F)c3)C(=O)c3ccccc3C2=O)cc1,,-36.9% (inactive)
COc1ccc(-c2cc(NC=O)c3ncc(-c4ccccc4)n3c2)cc1OC,,-34.1% (inactive)
O=C1NC[C@H](Cc2ccc(O)cc2)N(C[C@@H]2CCCN2C[C@H](Cc2ccccc2)N2C[C@H](Cc3ccccc3)N(CC3CCCCC3)C(=O)C2=O)C1=O,,-28.5% (inactive)
Cc1ccc2c(C)nc(N3CCCC(C(=O)NC(C)(C)CO)C3)nc2c1 (stereo unspecified),,-1.89% (inactive)
CC(=O)O[C@H]1CC[C@@]2(C)C(=CC[C@@H]3[C@@H]2CC[C@]2(C)C(c4cccnc4)=CC[C@@H]32)C1,,-2.28% (inactive)
O=C1CC(c2ccccc2)=NN1c1ccc([N+](=O)[O-])cc1,21.2 µM (active),
C/C(=N\NC(=O)Cc1ccc(Cl)cc1)c1ccccn1,5.62 µM (active),
COc1cccc(CN(C)C(=O)CC[C@H]2O[C@@H](n3cnc4c(NC(=O)c5ccccc5)ncnc43)[C@H](O)[C@@H]2O)c1,,-19.7% (inactive)
CC[C@H](C)CCCCC(=O)N[C@@H](CCN)C(=O)N[C@H](C(=O)N[C@@H](CCN)C(=O)N[C@H]1CCNC(=O)[C@@H]([C@H](C)O)NC(=O)[C@H](CCN)NC(=O)[C@H](CCN)NC(=O)[C@H](CC(C)C)NC(=O)[C@@H](CC(C)C)NC(=O)[C@H](CCN)NC1=O)[C@@H](C)O,,-16% [at 25.4 µM] (inactive)
COc1ccc(C[C@H](N)C(=O)N[C@@H]2[C@H](O)[C@H](n3cnc4c(N(C)C)ncnc43)O[C@@H]2CO)cc1,2 µM (active),
NC(=O)CSc1oc(-c2cccs2)nc1S(=O)(=O)c1ccccc1,,-24.8% (inactive)
CCCCN1C(=O)C(C)=C(C)C1OCCc1ccc(OC)c(OC)c1 (stereo unspecified),,-10.5% (inactive)
CC(C)C[C@H]1CNC(=S)N1C[C@H]1CCCN1C[C@H](Cc1ccc(O)cc1)N1C[C@H](Cc2ccc(O)cc2)N(CC2CCCCC2)C1=S,31.6 µM (active),
CC1(C(=O)NS(=O)(=O)c2ccc3ccccc3c2)CCN1C(=O)C1(c2ccc(Cl)cc2)CCC1 (stereo unspecified),,-0.293% (inactive)
COc1ccc(C2CC(c3cccc(OC)c3)=NN2c2ccc(S(N)(=O)=O)cc2)cc1 (stereo unspecified),,-3.55% (inactive)
COc1cc(=O)n2c(c1C(=O)N(C)Cc1nccs1)CCN(Cc1ccc(Cl)cc1)CC2,,2.64% (inactive)

Compound,Potency,"activity change, negative = cytotoxicity"
COc1ccc(/C(C)=N\NC(=O)c2ccc(-c3ccccc3)cc2)c(F)c1,,-19.8% (inactive)
CC1=NNC(=O)C1CCC(=O)N/N=C(\C)c1ccc(Cl)cc1 (stereo unspecified),,-20.8% (inactive)
COC(=O)c1ccc2c(c1)N(CC(=O)Nc1ccc(C)c(C)c1)C(=O)c1ccccc1S2,,-26.8% (inactive)
C/C(=N\NC(=O)c1ccccc1F)c1ccccn1,7.94 µM (active),
S=C(NCCCc1ccccc1)Nc1ccc(Br)cc1,,-11.3% (inactive)
CCCc1ccc(C(O)c2ncc(-c3cccc(OC)c3)[nH]2)cc1 (stereo unspecified),,-15.1% (inactive)
O=C(Nc1cccc2cccnc12)c1ccc2sc([C@H]3C[C@H](O)[C@@H](CO)O3)nc2c1,,-42% (inactive)
CCCOc1ccc(F)cc1-c1cc(C(=O)Nc2ccc(F)c(Cl)c2)[nH]n1,,-38.1% (inactive)
O=C(CC1N=C2c3ccccc3N=C(SCc3cccc(Cl)c3)N2C1=O)NCc1ccc2c(c1)OCO2 (stereo unspecified),31.6 µM (active),
COc1ccccc1-c1nnc2n1N=C(c1ccc(OC(F)F)c(OCC3CC3)c1)CS2,,-23.3% (inactive)
NNc1nnc(Cc2ccncc2)c2ccccc12,,-5.09% (inactive)
COc1cccc(NC(=O)Nc2ccc(F)cc2)c1,,-34.2% (inactive)
CCOC(=O)[C@]12CCCC=C1N(Cc1cccc3ccccc13)C(=O)[C@H](CC(=O)NCC13CC4CC(CC(C4)C1)C3)C2,,-27.9% (inactive)
CC(C)C[C@H]1CNC(=O)C(=O)N1C[C@@H]1CCCN1C[C@H](Cc1ccccc1)N1C[C@H](CC(C)C)N(CC2CCCCCC2)C(=O)C1=O,,-13.6% (inactive)
CCCCS(=O)(=O)c1oc(-c2cccs2)nc1S(=O)(=O)c1ccccc1,3.16 µM (active),
COc1ccccc1-c1ccnc(-n2ncc(C(=O)NCCCN3CCOCC3)c2C)n1,,-0.273% (inactive)
CN(C)c1nccc(NCc2ccccc2)c1C#N,,15.7% (inactive)
CCOC(=O)[C@]12CCC=C1N(Cc1cccc3ccccc13)C(=O)[C@H](CC(=O)NCc1cccc(C(F)(F)F)c1)C2,,-37.5% (inactive)
